Source: PubChem BioAssay AID1285 (Columbia University Molecular Screening Center, 2008)
About 1,600 (0.84%) of roughly 190,000 compounds were called active.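 How the source made its calls: active means inhibition above a set limit, derived from the sample mean plus 3 SD (cut at about 45% in these data); inconclusive means one replicate passes the limit while the other fails; inactive means the rest.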 The sample as a whole holds a higher share of actives than the screen did.

test: APP 5'UTR translational reporter suppression – APP 5'UTR luciferase, SH-SY5Y cells, primary screen (AID 1285); conditions: SH-SY5Y APP 5'UTR-luciferase reporter, luminescence; at 2 µM; hits give high values

inhibition, active:
COc1cc(OC)cc(C(=O)N[C@H](C(=O)Nc2nc3ccccc3[nH]2)C(C)C)c1 94.9%, Cc1cc(-c2n[nH]c(=S)n2/N=C/C(Br)=C/c2ccccc2)n[nH]1 83.5%, CC(=O)Nc1ccc(S(=O)(=O)N2CCN(C(=O)c3ccccc3F)CC2)cc1 94.3%, CCCC1=Nc2cc(C(=O)NCc3ccco3)ccc2Sc2ccccc21 90.1%, COc1cccc(/C=N/Nc2cc(C)nc(-c3ccccc3O)n2)c1O 67.5%, CCCOC(=O)c1[nH]c2c(c1C)C(=O)CC(c1cccs1)C2 (stereo not drawn) 92%, C=CS(=O)c1sc(Cl)c(N2CCOCC2)c1[N+](=O)[O-] (stereo not drawn) 83.2%, CCCOc1ccccc1C1CC(=O)Nc2cc3c(cc21)OCO3 (stereo not drawn) 92.3%, CN(NC(=O)c1ccccc1F)c1nc(C(F)(F)F)nc2ccccc12 91%, Cc1ccc(CCC(=O)Nc2ncc(Cc3cc(Cl)ccc3Cl)s2)o1 94.1%, COc1ccccc1NC(=O)C1=C(C)Nc2nc3ccccc3n2C1c1cccs1 (stereo not drawn) 91%, C=CCn1c(SCC(=O)NCc2ccccc2)nnc1-c1cc(Br)ccc1O 55.6%, Cc1cc(C(=O)N/N=C/c2cc([N+](=O)[O-])cc(C)c2O)n[nH]1 87.3%, Nc1nonc1-n1nnc(C(=O)N/N=C/c2cc(Br)ccc2O)c1CSC1=NCCS1 54.3%, O=C1c2cccc3c([N+](=O)[O-])ccc(c23)C(=O)N1CC1CCCO1 (stereo not drawn) 53%, O=C(O)COc1ccc(-c2nccc(-c3cccs3)n2)cc1 69%, Cc1ccc(/C=N/NC(=O)COc2ccccc2-c2ccccc2)cc1 97%, O=C(Nc1ccccc1Cl)/C(Cl)=C(\Cl)S(=O)c1ccccc1 (stereo not drawn) 93.8%, CCOc1cc(/C=C(/C#N)c2ccc(Cl)cc2)cc(Cl)c1OCC(=O)O 50.6%, O=C1CCCc2c1nc(-c1cccc(Cl)c1)n2O 94.3%

inhibition, inactive:
O=C(CCc1n[nH]c(=O)[nH]c1=O)N/N=C/c1ccc(Br)o1 -6.1%, C/C(=N\NC(=O)c1ccc(CSc2nc(C)cc(C)n2)cc1)C1CCCCC1 -23.6%, COc1ccc(NC(=O)c2nc(-n3nc(C)cc3C)ccc2Cl)cc1Cl 21.2%, CN1CCC(OC(=O)COc2ccc(Cl)cc2Cl)CC1 -5.1%, Cc1cc(N2CCN(C)CC2)nc2ccc(NC(=S)N3CCOCC3)cc12 -5.6%, CCO/C=C1\C(=O)N(c2ccc(OCC)cc2)C(=O)c2ccccc21 -6.3%, COc1ccccc1/C=N\Nc1cc(C)nc(-n2nc(C)cc2C)n1 3.2%, COc1ccc(F)cc1S(=O)(=O)Nc1ccc2c(c1)OCO2 -19.9%, CCOc1cc(NC(=O)CCl)c(OCC)cc1NC(C)=O 5.3%, COc1ccc(OC(C)C(=O)NCCc2nc3ccccc3[nH]2)cc1 (stereo not drawn) -10.4%, O=C(Nc1cccc([N+](=O)[O-])c1)c1ccc2c(c1)OCO2 -43.1%, C/C(CCc1ccccc1)=N\NC(=O)c1ccc(CN2CCOCC2)cc1 -5.3%, COc1cccc(OCCOc2cccc(/C=N/n3cnnc3)c2)c1 -90.8%, Cc1ccc(C(C)C)cc1OCCN1CCCC1 -3.6%, CC(C)N1CCC(=NNc2ccc([N+](=O)[O-])cc2S(=O)(=O)N2CCOCC2)CC1 16.2%, Cc1cnc(NC(=O)CSc2nnc(-c3ccc(Cl)cc3Cl)n2N)s1 -0.1%, CC(=O)Nc1ccc(S(=O)(=O)N2CCSCC2)cc1 11.7%, O=C(COC(=O)c1cc(-c2cccs2)nn1-c1ccccc1)Nc1cc([N+](=O)[O-])ccc1Cl -13.5%, O=C(CSc1ncn[nH]1)Nc1ccnc2ccccc12 4%, NS(=O)(=O)c1ccc(NC(=O)COC(=O)c2ccc(Cl)nc2)cc1 -14.1%, O=C(NNC(=S)Nc1ccccc1)c1cccc(S(=O)(=O)N2CCOCC2)c1 -32.5%, Cc1cc(C)c2c3c(sc2n1)C(c1ccccc1)C(C#N)=C(N)O3 (stereo not drawn) 7.5%, CCOC(=O)c1c(NC(=O)C2CC=CCC2C(=O)O)sc(C)c1CC (stereo not drawn) -12.9%, CCOC(=O)c1ccccc1NS(=O)(=O)c1ccc(OC)cc1 -5.3%, Nc1ccc(Oc2ccc(Cl)cc2)cc1 11.4%, Cc1nc([N+](=O)[O-])c(NCCCO)n1Cc1ccccc1 6.3%, COc1cc(OC)cc(C(=O)OCC(=O)Nc2sccc2C(N)=O)c1 11.2%, COCCNC(=O)c1ccc(-n2c(SCc3cccnc3)nc3ccccc3c2=O)cc1 -4.3%, COC(=O)CSc1nccc(-c2cccs2)n1 8.1%, CC(=O)N1c2ccccc2N(Cc2ccc([N+](=O)[O-])cc2)C(=O)C1(C)C -12.9%, CN1CCN(C(=O)/C(=C\c2cccs2)NC(=O)c2cccs2)CC1 -8.2%, CCOc1cccc(-c2nnc3sc(COc4ccc(OC)cc4)nn23)c1 -2.3%, O=C(/C=C/c1ccc(N2CCOCC2)cc1)c1ccccc1 -140%, Cc1ccnc(NS(=O)(=O)c2ccc(NC(=O)c3ccc(S(=O)(=O)N4CCOCC4)cc3)cc2)n1 5.8%, CCCCC(C(=O)OCC(=O)c1ccc(OC)cc1)N1C(=O)c2ccccc2C1=O (stereo not drawn) 7.1%, CCOC(=O)CN/C=C(\C#N)c1ccc(F)cc1 -29.3%, COC(=O)c1ccc(CSc2nnc(N)s2)o1 -10.2%, Cc1cc(C(C)(C)C)cc(S(=O)(=O)Nc2ccc(C(=O)O)cc2)c1C 2.7%, C=CCOC(=O)C1=C(C)NC(SCC(=O)OCC)=C(C#N)C1c1ccc(C)cc1 (stereo not drawn) -6.5%, CCCn1c(N)c(C(=O)CSc2nc3ccccc3c(=O)n2-c2ccc(OC)cc2)c(=O)[nH]c1=O -3.9%, COc1cccc(-c2nn(-c3ccccc3)cc2/C=C(\C#N)C(=O)NCCCn2ccnc2)c1 14.7%, Cc1nnc(-c2ccc(Oc3ccc(C)c(C)c3)c([N+](=O)[O-])c2)o1 11.5%, Cc1ccc(S(=O)(=O)N(CC(=O)NN=C2CCN(C)CC2)c2ccc(F)cc2)cc1 -21%, O=c1nc(N/N=C/c2ccco2)cn[nH]1 12.4%, COc1cccc2c(N/N=C/c3ccco3)cc(C)nc12 -4.8%, COc1ccc(C(=O)C[n+]2ccc(N)c(C)c2C)cc1 6.8%, CC(Oc1ccccc1)C(=O)NN1Cc2ccccc2C1=N (stereo not drawn) -15%, COCc1c(C(=O)N/N=C/C2CC=CCC2)nnn1-c1nonc1N (stereo not drawn) 6.9%, Cc1cc(C(=O)NNC(=O)CCC2CCCCC2)c(C)o1 -4%, CNc1ccc(NC(C)=O)cc1[N+](=O)[O-] -17.6%, Cc1[nH]c2ccccc2c1C(=O)COC(=O)C(C)C -8.5%, COc1cc(/C=N\NC(=O)c2nonc2N)c(OC)cc1Br 1%, O=C(CNC(c1ccccc1)c1ccccc1)Nc1ccc(F)cc1 -7.4%, CCCc1nc(SCC(=O)Nc2ccc(S(=O)(=O)N(C)C)cc2)c2ccccc2n1 -11.7%, CCOC(=O)c1cnc(-n2nc(C)cc2C)nc1-n1nc(C)cc1C 6%, O=C(NCCCN1CCOCC1)c1ccc([N+](=O)[O-])cc1[N+](=O)[O-] -18.1%, Cc1ccc(-n2[nH]c(C)c(/C=N/NC(=O)c3cccc([N+](=O)[O-])c3)c2=O)cc1C -33.1%, O=C(N/N=C/c1coc2ccccc2c1=O)c1cc2ccccc2o1 0.7%, Cc1ccc(C(=O)OC2CCCN(C)C2)cc1 (stereo not drawn) 5.1%, Cc1ccc(-c2cc(=O)c3ccc(F)cc3[nH]2)cc1 -29.4%, COc1ccc(NC(=O)CCNS(=O)(=O)c2ccc3c(c2)c(=O)n(C)c(=O)n3C)cc1OC 17.6%, C=CCn1c(SCC(=O)Nc2nc3ccccc3s2)nnc1-c1ccccc1O 0.7%, Cc1nn(C)c(C)c1S(=O)(=O)N1CCC(CO)(Cc2ccc(Cl)cc2)CC1 26.8%, Cc1ccsc1C(=O)N/N=C/c1ccc([N+](=O)[O-])cc1 -37.2%, CC1(C)CC(=O)c2cnc3nc4ccccc4n3c2C1 -8.9%, COc1ccccc1OCCC(=O)OCC(=O)NC(=O)NC(C)(C)C -5.5%, CN(Cc1ccc2nsnc2c1)Cc1nc(Cc2cccc(F)c2)no1 -3.3%, Cc1ccc(NC(=O)c2ccc(Oc3ncccn3)cc2)cc1 -39.8%, Cc1ccc(-c2nn(-c3ccccc3)cc2/C=N/NC(=O)c2ccc3c(c2)OCO3)cc1 4.8%, COc1ccc(CCNC(=O)CC2SC(=Nc3cc(C)cc(C)c3)NC2=O)cc1OC (stereo not drawn) 2.9%, Cc1cc2c(c(=O)n1Cc1ccco1)C(c1ccccc1)C(C#N)=C(N)O2 (stereo not drawn) -7.5%, Cc1c(/C=N/N2C(=O)C3C4C=CC(C4)C3C2=O)c2ccccc2n1C (stereo not drawn) 13.8%, CNC(=S)NNC(=O)c1cccn(Cc2ccccc2)c1=O 4.8%, COc1ccccc1CNC(=O)COc1ccc(C)nc1[N+](=O)[O-] -13.3%, COCCN(C(=S)Nc1ccccc1OC)C1CCN(C(C)C)CC1 -3.7%, CCOc1c(Cl)cc(/C=N/O)cc1OC -23.6%, O=C(CN1CCCCC1)Nc1ccccc1Cl 17.7%, COc1ccc(OC)c(Cc2nnc(CCC(=O)NC3CCCC3)o2)c1 -10.4%
